Bioassay records: PubChem, National Center for Advancing Translational Sciences (NCATS)
Rows were chosen to be rich in hits. Some 2.4% of all compounds tested hit in one or more screens of this group.
Pol beta inh: inhibitors of human DNA polymerase beta; Potency, µM (series often up to 114 µM), actives largely listed as inhibitors; Pol beta primer extension/strand displacement, fluorescence kinetic; AID 485314; 1.3% of 340,000 active; P06746
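Values derive from four-parameter Hill fits of normalized kinetic data: reads at 0 and 10 min following addition of 50 nM substrate to 10 nM Pol beta preincubated 15 min with compound.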
Pol kappa inh: blocks human DNA polymerase kappa activity. Potency, µM (titrated, usually from 107 µM), actives largely listed as inhibitors. purified Pol kappa, fluorescent DNA synthesis assay, 10 min. AID 588579. 0.53% of 400,000 active. Q9UBT6
Target sequence (Q9UBT6 whole entry, looked up): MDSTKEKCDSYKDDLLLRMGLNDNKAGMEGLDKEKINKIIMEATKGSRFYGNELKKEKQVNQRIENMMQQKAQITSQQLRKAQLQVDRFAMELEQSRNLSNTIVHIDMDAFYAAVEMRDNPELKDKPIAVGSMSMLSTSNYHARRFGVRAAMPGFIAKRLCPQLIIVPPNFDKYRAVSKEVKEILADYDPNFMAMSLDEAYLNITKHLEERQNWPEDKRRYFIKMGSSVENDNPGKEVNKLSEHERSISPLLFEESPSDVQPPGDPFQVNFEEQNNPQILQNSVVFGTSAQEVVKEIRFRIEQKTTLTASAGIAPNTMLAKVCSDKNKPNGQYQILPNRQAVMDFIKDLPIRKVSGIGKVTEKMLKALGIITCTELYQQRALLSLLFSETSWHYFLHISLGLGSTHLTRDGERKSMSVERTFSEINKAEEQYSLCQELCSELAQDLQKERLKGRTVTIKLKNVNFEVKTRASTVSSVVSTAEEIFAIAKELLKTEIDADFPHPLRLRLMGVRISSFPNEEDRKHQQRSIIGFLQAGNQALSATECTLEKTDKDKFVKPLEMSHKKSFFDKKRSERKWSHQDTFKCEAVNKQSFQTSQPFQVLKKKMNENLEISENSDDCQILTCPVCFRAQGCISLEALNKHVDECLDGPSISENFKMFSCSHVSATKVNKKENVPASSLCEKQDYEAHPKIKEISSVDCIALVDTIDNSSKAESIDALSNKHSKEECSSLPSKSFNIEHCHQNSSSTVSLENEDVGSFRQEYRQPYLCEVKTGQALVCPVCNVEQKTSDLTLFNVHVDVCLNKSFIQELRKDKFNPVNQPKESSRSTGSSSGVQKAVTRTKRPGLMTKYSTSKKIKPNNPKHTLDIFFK
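10 nM Pol kappa was preincubated with compounds for 15 min at room temperature. Reaction started with 50 nM (final) substrate. Fluorescence read kinetically at 0 and 10 min.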
POLH inh: DNA polymerase eta (human) inhibition; Q9Y253; Potency, µM (doses to about 114 µM), usual class: inhibitors; recombinant Pol eta, fluorescent DNA replication assay; 1.2% of 390,000 active
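Fluorescent replication assay: 50 nM final substrate added after a 15 min room-temperature compound preincubation with 10 nM enzyme. Signal taken at 0 min and again at 10 min.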
WRN inhibitor: WRN helicase (human) inhibition. Q14191. WRN helicase unwinding, fluorescent forked duplex, kinetic. Potency, µM (highest dose often 114 µM), actives largely listed as inhibitors. 0.46% of 360,000 active; further: nearly all actives have a fitted effect of over 55% in size
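WRN at 20 nM final was preincubated with compound for 15 min at room temperature; reaction started with 100 nM forked duplex oligonucleotide carrying fluorophore and quencher plus 2 mM ATP (final). Unwinding followed kinetically by red fluorescence (ex 525/em 598 nm).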
FEN1 inhibitor: blocks human flap endonuclease 1 | Potency, µM (highest dose often 114 µM), most hits filed as inhibitors | AID 588795 | 0.35% of 390,000 active | P39748 | Recombinant FEN1 flap cleavage, fluorescence, 15 min; further: nearly all actives have a fitted effect of over 65% in size
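Nuclease activity of 10 nM FEN1 was measured after 15 min of room-temperature exposure to titrated compounds, by adding 50 nM flap substrate and reading plates at 0 and 15 min.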
Pol iota inh: inhibitors of human DNA polymerase iota | 1% of 390,000 active | Pol iota fluorescent replication assay, 10 min | Potency, µM (highest dose often 115 µM), most hits filed as inhibitors | Q9UNA4 | AID 588590
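Fluorescent replication assay read twice, at 0 min and 10 min after adding 50 nM (final) substrate. Enzyme (10 nM) and compounds were first incubated 15 min at room temperature; enzyme-free buffer wells were negative controls.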
A number is an active result; - = inactive; ? = inconclusive; . = not tested or not shown; [ ] = another dose, or the depositor's remark. The call rests on the fitted dose curve; in most records, active means well fitted curve in the direction sought with a large enough effect; inconclusive means small, poorly fitted or top-dose-only effect, or another doubt; inactive means no such curve, though single readings can be large; an effect the other way counts as inactive or inconclusive.

SMILES	Pol beta inh	Pol kappa inh	POLH inh	WRN inhibitor	FEN1 inhibitor	Pol iota inh
O=C(CCn1cnc2ccccc2c1=O)NCc1ccccc1	20µM	-	?	.	-	-
O=C(NC(=S)Nc1cc([N+](=O)[O-])ccc1O)c1ccc2c(c1)OCO2	45µM	-	-	-	-	-
CCc1ccccc1NC(=O)Cn1c(=O)n(CCc2ccccc2)c(=O)c2sc3ccccc3c21	-	-	-	.	-	-
Fc1ccc(C2=Nc3cccc4cccc(c34)N2)cc1	-	-	-	-	-	-
COc1ccc(CCNc2nc3cc(OC)c(OC)cc3c3nc(-c4ccccc4)nn23)cc1OC	-	-	-	.	-	-
C[C@]12CCC(=O)C=C1CC[C@@H]1[C@@H]2[C@@H](O)C[C@@]2(C)[C@H]1CC[C@]2(O)C(=O)COP(=O)(O)O	.	-[19.4 µM]	.	.	.	.
COC(=O)CCNC(=O)Cc1ccc(S(=O)(=O)N2CCCCC2)s1	.	-	79µM	-[11.6 µM]	-	?
C#CCOCCOCCOCCNc1nc(N2CCN(C(=O)CCCCCCCCCCNC(=O)[C@H]([C@@H](C)CC)n3cc(CCCCN=C(N)N)nn3)CC2)nc(N2CCN(C(=O)CCCCCCCCCCNC(=O)[C@H](CCCCN)n3cc(C)nn3)CC2)n1	.	-	?	28µM	25µM	?
CC(=O)OCCNc1cc(SCc2ccco2)c2nonc2c1[N+](=O)[O-]	?	79µM	?	?	?	18µM
O=C(Nc1c(C(=O)N2CCN(c3ccccc3)CC2)oc2ccccc12)c1ccc(Br)o1	-	-	-	.	-	-
O=C(CSc1ccc(-c2nc3ccccc3[nH]2)cn1)Nc1ccc2c(c1)OCCO2	17.8µM	-	-	-	-	?
c1ccc(-c2nn3c(Cn4nnc5ccccc54)nnc3s2)nc1	18µM	?	79µM	-	-	?
CNC(=O)c1c(NC(=O)c2nc3ccccc3s2)sc2c1CCC2	44.7µM	.	.	.	.	.
CCCCC1C(=O)N(c2ccccc2)N(c2ccccc2)C1=O	-	-	-	-	-	?
O=C(Cc1ccc(OCCCc2ccccc2)cc1)NO	.	-	.	.	-	-
CCc1cc2cc3c(cc2nc1SCC(=O)Nc1nccs1)OCO3	-	-	-	-	-	70.8µM
N#CC(=C(/N)Sc1ccccc1N)/C(C#N)=C(\N)Sc1ccccc1N	.	-[19.4 µM]	.	.	.	.
CC(C)Cn1c(-c2ccco2)nc2c(c(=O)c3ccccc3n2C)c1=O	39.8µM	.	.	.	.	.
COc1ccc(Cn2c(=O)[nH]c3cc(C(=O)NCCC(C)C)ccc3c2=O)cc1	-	-	-	.	-	-
CCOC(=O)c1ccc(NS(=O)(=O)c2ccc(SC)cc2)cc1	-	-	-	-[11.6 µM]	-	79µM
COc1ccc(OC)c(N=c2ssnc2Cl)c1	-	-	-	56.2µM	-	?
COC(=O)c1[nH]c(=O)c2ccccc2c1O	-	-	-	-	-	22.4µM
